Measurements published in PubChem BioAssay (NCATS).
Records with an inconclusive call do not appear. Calls come from the whole dose curve; as a rule, active = well fitted curve in either direction with a large enough effect (not every such curve was filed as active); inconclusive = small, poorly fitted or top-dose-only effect, or another doubt; inactive = flat fitted curve, though single readings scatter.

Experiment: AP1 Signaling Pathway (AID 357);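 note: ME-180 reporter cells stimulated with EGF at its EC50 level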
Conditions: ME-180 (cervical carcinoma) AP-1-bla reporter, EGF-induced, beta-lactamase ratio, 5 h; at 7.69 µM (top of the series) unless noted
Description: NCGC Assay Overview: Activator protein-1 (AP-1), a transcription factor, plays an important role in tumor genesis by regulating genes involved in cell proliferation, differentiation, apoptosis, and angiogenesis. AP-1 activity is induced by a complex network of signaling pathways that involves extracellular signals, such as growth factors. The AP-1 protein complex formed from c-Fos and c-Jun binding to the AP-1 response element results in transcriptional activation of genes containing such elements within their promoter. Low molecular weight molecules have been discovered and developed to modulate various components of these signaling pathways, for example, MAP kinase inhibitors. However, many points of pathway modulation remain untested due to the lack of chemical probes making this signaling locus of general interest. Using a beta-lactamase reporter-gene under control of the AP-1 response element, a cell-based assay [CellSensor(TM) AP-1-bla ME-180 developed by Invitrogen Corp.] was used to measure EGF-induced signaling. Library compounds were measured for their ability to modulate positively or negatively the action of EC50 EGF on reporter gene activity. Compounds were screened in a titration series in 1536-well format. Positive and negative modulators were identified based on the AC50 values derived from the screening data.
NCGC Assay Protocol Summary: 2500 cells/5uL in Opti-MEM medium containing 0.5% dialyzed FBS, 0.1 mM NEAA, 1 mM sodium pyruvate and 10 mM HEPES was dispensed into 1536-well plates and cells were cultured at 37 degrees Celsius overnight. […] After centrifugation at 1000 rpm for 2 seconds the plates were incubated at 37 degrees Celsius for 5 hours. 1 uL of CCF4-dye mixture was added to each well. After incubated at room temperature for 2.5 hours the plates were measured on an EnVision plate reader at Excitation 405nm, Emission1=460nm and Emission 2=530nm. The %Activity was determined from the ratio of 460nm/530nm.
% is set by controls: 0 for no effect and ±100 for the full control effect.

Activity change, negative = inhibition, inactive:
Cc1ncc(CSc2ccccc2N)c(CO)c1O 6.48%
O=C(O)c1nc(-c2ccccc2)[nH]c1C(=O)O -6.16%
OC[C@@H]1NC[C@@H](O)[C@H]1O 0.107% [at 38 µM]
O=C(O)C[C@H](Cc1ccccc1Cl)C(=O)O -0.0824%
O=C(O)CN1C(=O)O[C@@H](c2ccccc2)C1=O -1.65%
COc1ccc(CCN(C)CCC[C@@](C#N)(c2cc(OC)c(OC)c(OC)c2)C(C)C)cc1OC 2.08% [at 38 µM]
CCCC1c2c(ccc3ccccc23)Oc2ccc3ccccc3c21 11%
O=C(O)Cn1ccnc1[N+](=O)[O-] 9.71%
O=C(O)c1ccc(NCc2nc3cc4ccccc4cc3[nH]2)cc1 -5.67%
COC(=O)[C@H](N)Cc1ccc(Cl)cc1 4.51% [at 38 µM]
CC1=NN(c2ccccc2)C(=O)[C@@H]1N=Nc1ccc(S(N)(=O)=O)cc1 6.08%
c1ccc2c(CC3NCCN3)cccc2c1 7.37%
Cc1cc(Cc2cc(C)cc(C(C)(C)C)c2O)c(O)c(Cc2cc(C)cc(C(C)(C)C)c2O)c1 -27.2%
CSc1ncnc2c1ncn2CC(=O)[C@H]1CC[C@H]2[C@H]3CCC4=CC(=O)CC[C@@]4(C)[C@@H]3CC[C@@]12C -21.5%
O=C(O)c1ccccc1-c1ccccc1C(=O)c1ccccc1 6.33%
CCCCCCCCCCCCCCCC(=O)NC[C@@H](COP(=O)([O-])OCC[N+](C)(C)C)OCC -23.3% [at 38 µM]
Nc1nc(N)nc(CCCCc2nc(N)nc(N)n2)n1 4.24%
NC([N-]/N=C/c1ccccn1)=[S]=[Fe].O=S(=O)(O)O 8.56%
COc1ccccc1-c1ccc2ncnc(NCc3cccnc3)c2c1 -18.5%
Ic1ccc2c(c1)N(c1ccccc1)c1cc(Nc3ccc4nc5ccc(I)cc5[n+](-c5ccccc5)c4c3)ccc1N2 -4%
Nc1nc(N)c2[nH]c(CNc3ccc(C(=O)O)cc3)nc2n1 -2.88%
CC(=O)Nc1c(C)cc(OCC(=O)O)cc1C -0.915%
O=c1c(-c2cccs2)nc2cnc(Oc3ccccc3)nc2n1C1CC1 -6.67%
Cc1cc(SCC(=O)c2ccccc2)nc2ccccc12 -8.06%
Cc1[nH]c(N)nc(=S)c1CCCNc1ccccc1 -2.18%
Cc1cc2ncn(CC(=O)O)c2cc1C -4.54%
O=C(C[n+]1ccc2ccccc2c1)c1ccc2ccc3ccccc3c2c1 0.901%
Cc1ccc(CCCC(=O)O)cc1C 2.32%
CC(=O)Nc1nc(NC(C)=O)c2[nH]c(CO)nc2n1 9.97%
CN(C)C[C@@H](O)c1ccc(Cl)c2ccccc12 13.3%
OCCCN=C1CCCCC1 14.4%
CSc1ccc(NC(=O)[C@H]2CCCC[C@@H]2C(=O)O)cc1 2.18%
Cc1noc(NC(=O)Nc2ccccc2F)c1C#N -0.973%
C/C(=N/O)[C@@H]1C[C@H](CC(=O)O)C1(C)C 10.6%
ON(CCc1ccncc1)Cc1ccccc1 -5.59%
NC(N)=NCCSSCCN=C(N)N -8.04% [at 38 µM]
c1nnc(NCNc2nncs2)s1 12.8%
O=C(O)CCc1nc(-c2ccccc2-n2cccc2)no1 -5.29%
CC(C)(C)c1c2c(c(C(C)(C)C)c3c1OCN(Cc1ccccc1)C3)OCN(Cc1ccccc1)C2 0.594%
OC[C@@H]1O[C@@H](n2cnc3c(SCc4ccccc4)ncnc32)[C@@H](O)[C@H]1O 3.13%
